Screening data as filed in PubChem.
ALDH1A1 inh – qHTS Assay for Inhibitors of Aldehyde Dehydrogenase 1 (ALDH1A1); Purified ALDH1A1, NADH fluorescence, propionaldehyde substrate; Potency, µM (highest dose often 75.3 µM), for the others: at the highest dose activity, negative = inhibition, usual class: inhibitors; hit rate 7.3% among 220,000;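 also: potency is read from the fitted curve at half-maximal effect; plate controls were no enzyme wells and a reference inhibitor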
IMPase inh – qHTS Assay for Identifying the Cell-Membrane Permeable IMPase Inhibitors. inhibition (IP1 accumulation), % at 46.1 µM. CHO-M1 cells, IP1 accumulation, HTRF TR-FRET ratio. AID 901, 2007. Inositol monophosphatase 1 (Rattus norvegicus), P97697. 120,000 tested, under 10 active; active = well fitted curve in the direction sought with a large enough effect in the signal ratio, not every such curve was filed as active; inconclusive = small, poorly fitted or top-dose-only effect, or a change in a side signal; inactive = no such curve, though single readings can be large or run the other way; the % refers to the signal ratio;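 also: cells stimulated with carbachol in lithium chloride buffer; plate controls were DMSO basal wells for no effect and reference inhibitor wells for full effect; higher means more IMPase inhibition seen as more IP1 and lower FRET ratio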
Target sequence (P97697 whole entry, looked up): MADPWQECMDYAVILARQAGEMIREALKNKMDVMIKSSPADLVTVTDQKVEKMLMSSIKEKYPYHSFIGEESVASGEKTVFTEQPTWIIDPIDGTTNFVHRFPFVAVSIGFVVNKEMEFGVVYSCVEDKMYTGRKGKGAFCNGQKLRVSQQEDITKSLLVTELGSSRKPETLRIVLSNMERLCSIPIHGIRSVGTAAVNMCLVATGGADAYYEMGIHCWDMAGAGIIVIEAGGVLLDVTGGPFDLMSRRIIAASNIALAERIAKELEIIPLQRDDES
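CHO-M1, 2000 cells/well, cultured 16–30 h; cpd up to 46 uM; carbachol (50 uM solution, stimulation buffer w/ 50 mM LiCl, pH 7.4), 30 min 37C; IP-One TR-FRET, 10 min RT; Ex 320/Em 665, 620; Hill-fit AC50.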
HPGD inh – qHTS Assay for Inhibitors of HPGD (15-Hydroxyprostaglandin Dehydrogenase); 15-hydroxyprostaglandin dehydrogenase [NAD(+)] (Homo sapiens), P15428; purified HPGD, NADH fluorescence kinetic, PGE2 substrate; Potency, µM, for inactives: at the top dose activity change, negative = inhibition, usual class: inhibitors; hit rate 4.3% among 150,000; also: potency is read from the fitted curve at half-maximal effect
Target sequence (P15428 whole entry, looked up): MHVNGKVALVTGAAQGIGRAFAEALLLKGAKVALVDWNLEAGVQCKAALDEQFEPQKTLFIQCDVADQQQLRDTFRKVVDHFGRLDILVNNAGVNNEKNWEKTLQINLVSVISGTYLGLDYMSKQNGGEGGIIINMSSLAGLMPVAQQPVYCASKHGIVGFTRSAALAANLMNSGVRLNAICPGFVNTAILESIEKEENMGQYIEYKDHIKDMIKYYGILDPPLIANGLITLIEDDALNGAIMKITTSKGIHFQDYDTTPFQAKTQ
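NADH formation kinetics: reaction with 30 uM PGE2 and 1 mM NAD+ (final), 20 nM enzyme, Tris-HCl pH 8 with Tween 20, after 15 min compound preincubation at room temperature. Fluorescence change, last versus first of five reads.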
* marks the source's active call; other numbers are inactive results; ? = inconclusive; · = no result shown; [ ] = remark or other dose. A selection: hits, their analogues and other compounds. The true share with any hit is near 9%. Unless noted, calls follow the shape of the dose curve; as a rule, active = well fitted inhibition curve with a large enough effect (not every such curve was filed as active); inconclusive = small, poorly fitted or top-dose-only effect, or another doubt; inactive = no such curve, though single readings can be large or run the other way. Unless noted, % is scaled to controls: 0 for no effect and ±100 for the full control effect.

SMILES | ALDH1A1 inh | IMPase inh | HPGD inh
Cc1ccc(S(=O)(=O)Oc2ccc(/C=N/NC(=O)c3cccnc3)cc2)cc1 | 12.6µM* | · | ·
CN(C)c1ccc(C(=O)OCC(=O)NCCC2=CCCCC2)cc1 | 35.5µM* | · | ·
Cc1ccc(NS(=O)(=O)c2cc(-c3n[nH]c(=O)c4ccccc34)ccc2C)cc1 | ? | · | 20µM*
Cc1ccc(C)c2[nH]c(=O)c(CN(CCN3CCOCC3)Cc3nnnn3CC3CCCO3)cc12 (stereo not given) | ? | 3.9 | -15.1%
COc1ccc(Nc2nc(-c3sc(NC(C)=O)nc3C)cs2)cc1 | 31.6µM* | -3.5 | ?
Cc1ccc(NC(=O)CN2CCN(CCN=CC3=C(O)CC(c4ccc(C)cc4)CC3=O)CC2)cc1 (stereo not given) | 4.2% | · | ·
N[C@@H](C(=O)O)c1ccc(O)c(C(=O)O)c1 | ? | -2.3 | ?
O=C(NC1CCCCC1)c1sc(N2CCOCC2)nc1-c1ccccc1 | ? | · | 27.9%
O=C(c1cccc(C(F)(F)F)c1)C1CCCN(C(=O)CCCn2cncn2)C1 (stereo not given) | 0.7% | · | ·
CCC(=O)c1ccc(OCCSc2ncccn2)cc1 | -5.7% | 3.7 | 31.6µM*
Nc1nonc1C(=O)NCCN=Cc1cc(Cc2ccccc2)cc(Br)c1O | -10.5% | -0.9 | 15.8µM*
COCCn1cnnc1SCC(=O)Nc1ccccc1C(=O)Nc1ccc2c(c1)OCO2 | ? | 12.3 | 2.9%
CCOC(=O)C1CCN(C(c2cc3c(C)ccc(C)c3[nH]c2=O)c2nnnn2C2CCCCC2)CC1 (stereo not given) | ? | -4.4 | -26.2%
Cc1ccc(C(CC(=O)NCc2ccco2)c2ccccc2)c(O)c1 (stereo not given) | -8.3% | 1.5 | 15.8µM*
COc1ccc(OC)c(CN2CCN(C(=O)c3cccc4ccccc34)CC2)c1 | 25.1µM* | 9.0 | -12.8%
COc1cc(/C=C2\SC(=Nc3ccc(N4CCOCC4)cc3)N(C)C2=O)ccc1OC(C)C(=O)O (stereo not given) | -8.1% | · | -26.0%
Cc1ccnc(SCc2cc(=O)c(OC(=O)c3ccco3)co2)n1 | 6.4% | -2.9 | -4.9%
C[C@@H](C(=O)Nc1nc(-c2ccccn2)cs1)N1C(=O)C2CCCCC2C1=O (stereo not given in full) | 12.6µM* | -3.9 | 25.1µM*
OCC1OC([S-])[C@H](O)C(O)C1O.[Au+] (stereo not given in full) | ? | · | -24.9%
CN1C(=O)CC(N2CCN(c3ccc(Cl)cc3)CC2)C1=O (stereo not given) | 2.4% | · | ?
Nc1nnc(-c2ccc(Cl)c([N+](=O)[O-])c2)s1 | 28.2µM* | · | ·
Cc1ccc(NC(=O)c2cccc(S(=O)(=O)N(C)c3ccccc3)c2)cc1S(=O)(=O)N1CCOCC1 | 3.3% | · | -18.7%
CC(C)C(=O)NC(=O)COC(=O)/C=C/c1cccs1 | -4.0% | · | ·
O=C1/C(=C\c2ccccn2)SC(=S)N1Nc1ncc(C(F)(F)F)cc1Cl | ? | -17.9 | 31.6µM*
Cc1cc(-c2ccccc2)nc2cc(C(=O)Nc3cc(C(F)(F)F)ccc3Cl)nn12 | · | -5.3 | ·
SMILES | ALDH1A1 inh | IMPase inh | HPGD inh
CCc1cccc2c(C(=O)C(F)(F)F)cn(CC(=O)NCC3CCCO3)c12 (stereo not given) | 5.2% | · | ·
CC(=O)c1cn(Cc2ccccc2)c(=O)[nH]c1=O | 10.1% | · | ·
CC(C)CCn1c(=O)c2ccccc2n2c(CN(C)Cc3ccccc3)nnc12 | ? | 3.4 | -14.7%
Cc1cccc(-n2c(=O)c3c(n4cnnc24)-c2ccccc2CC32CCCCC2)c1 | 1.5% | 5.3 | -2.4%
CCOC(=O)c1c(-c2ccc(C)cc2)csc1NC(=O)C1CCCO1 (stereo not given) | ? | · | -16.3%
Cc1ccc(C(=O)N2CCC(C)CC2)cc1C | 11.2µM* | 8.0[0.0738 µM] | 0.794µM*
OCCC1CN(Cc2cccn2-c2cccnc2)CCN1C1CCCCC1 (stereo not given) | 4.8% | · | ·
CCOc1ccc(S(=O)(=O)N2CCN(C(=O)c3cc4c(s3)CCCC4)CC2)cc1 | ? | · | -3.8%
Cc1noc(/C=C/N(C)C)c1S(=O)(=O)N1CCc2ccccc21 | 5.62µM* | -0.9 | -29.6%
Cc1c(C)c2c(c(C)c1O)CC[C@@](C)(CCC[C@@H](C)CCC[C@@H](C)CCCC(C)C)O2 | 6.7% | -5.6[20.6 µM] | -11.4%
CCCc1cc(=O)[nH]c(SCC)n1 | 3.4% | 4.4 | -9.5%
COC(=O)COc1ccc(S(=O)(=O)NCCC2=CCCCC2)cc1C | -6.1% | -2.4 | -1.2%
O=C1CC(N2CCN(c3cccc(C(F)(F)F)c3)CC2)C(=O)N1c1ccccc1F (stereo not given) | 20µM* | 0.1 | -14.2%
O=C(Nc1nc(-c2ccccn2)cs1)c1ccc2c(c1)OCCO2 | -18.5% | · | ·
Clc1cccc(Nc2nc(-c3ccncc3)cs2)c1 | -2.1% | · | ·
Cc1ccc(S(=O)(=O)c2nc(C)c3c(n2)CCC3)cc1 | ? | -1.0 | -13.8%
CC(Sc1nc(C(C)(C)C)cc(-c2ccccc2)c1C#N)C(=O)Nc1ccccc1 (stereo not given) | 25.1µM* | · | 15.8µM*
N#CCC(=O)N/N=C/c1ccc(OS(=O)(=O)c2ccccc2)cc1 | ? | 20.1[1.84 µM] | -16.1%
CCCN1C(=O)S/C(=C\c2ccc(N3CCOCC3)cc2C)C1=O | 1.58µM* | 1.8 | -11.2%
CC(C)=CCC1=C(O)[C@](O)(CC=C(C)C)C(=O)C(C(=O)CC(C)C)=C1O | -7.2% | · | -13.7%
CCOc1ccc(NC(=O)CSc2nc3ccccc3c(=O)n2CCCC(=O)N2CCCC2)cc1 | 10.4% | ? | ·
CN(C)CC(=O)N1CCc2ccccc2C1 | -4.6% | · | ·
N#C/C(=C(/O)c1ccc(C(=O)c2ccccc2)cc1)c1nc2ccccc2[nH]1 | 15.2% | · | ·
Cc1nc2ccccc2n(CC(=O)Nc2cc(Cl)cc(Cl)c2)c1=O | -6.5% | · | ·
COc1ccc2nc(-c3ccc(N)cc3)[nH]c2c1 | 6.31µM* | -1.3 | ?
SMILES | ALDH1A1 inh | IMPase inh | HPGD inh
CCO[C@H]1O[C@@H]([C@H](COCc2ccccc2)OCc2ccccc2)[C@@H](OCc2ccccc2)[C@H]1O | -3.5%[20.9 µM] | 15.7[20.6 µM] | -0.1%
COC(=O)/C=C1\NCCNC1=O | 1.6% | · | ·
CC(C)NS(=O)(=O)c1ccc(OCC(=O)NCCC2=CCCCC2)cc1 | -15.1% | 6.2 | -3.6%
O=C(NC1CCCC1)C(c1ccncc1)N(Cc1ccccc1)C(=O)c1ccc(-c2ccccc2)[nH]1 (stereo not given) | 22.4µM* | · | -19.9%
CCOC(=O)c1ccc(N2Cc3ccccc3C2=N)cc1 | 10.7% | 18.6 | -11.6%
CN(Cc1nc(Cc2cccc(C(F)(F)F)c2)no1)C1CC(C)(C)NC(C)(C)C1 | -0.5% | · | ·
Cc1ccc(C)c(SCC(=O)NCc2ccco2)c1 | ? | -3.1 | 7.94µM*
CCOc1ccc(NC2=C(OC)C(=O)c3ccccc3C2=O)cc1 | 3.16µM* | · | 20µM*
O=C(COc1ccc(Br)cc1)c1ccc2c(c1)CCCC2 | 9.0% | 3.1 | -28.4%
CCN1C(=O)C(CC(=O)Nc2ccc(OC)cc2)N(Cc2cccnc2)C1=S (stereo not given) | ? | 3.9 | -10.1%
Cn1c(=O)cc(OCC(=O)NC2CCCCC2)c2ccccc21 | ? | 1.2 | -27.1%
CC(c1ccco1)N(C(=O)CSc1ccc(Br)cc1)c1ccccn1 (stereo not given) | 5.7% | -8.2 | -9.4%
CCN1CCCC1CNC(=O)c1ccc(Sc2ccc(F)cc2)c([N+](=O)[O-])c1 (stereo not given) | -0.5% | · | ·
CCOC(=O)Cc1csc(NC(=S)NC(=O)c2ccc(C)cc2)n1 | 39.8µM* | 0.8 | ·
